# From PubChem BioAssay (NCI)
# Compounds without any hit were thinned out: in the full panel of roughly 83,000, 20% have a hit.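 Growth was measured after 48 h exposure to one concentration of compound in 96-well plates. Values under 10 count as active.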 Active and inactive are the calls of the source.
# Test system: 786-0 renal
# Experiment: NCI-60 one-dose screen, 48 h (100 = growth as untreated, 0 = no growth, -100 = all killed)
# Details: 10 µM
row,SMILES,growth
1,Oc1[nH]c2ccc(Cl)cc2c1/C=c1/ccc2c(c1)N=C(c1cc(F)cc(F)c1)N=2,85.9% (inactive)
2,COc1ccc2c(c1)C(=O)c1c-2c(=O)n(CCCN(C)C)c2cc(OC)c(OC)cc12,71.8% (inactive)
3,CCCCCCCCCCCCCCCCN(C(C)c1ccccc1)S(=O)(=O)c1ccc(OC)c(N)c1 (configuration not stated),124% (inactive)
4,COc1ccc2c(c1)C(=O)c1c-2c(OCCN(C)C)nc2ccccc12,33.7% (inactive)
5,CO/N=C(/C(=O)NC1C(=O)N2C(C(=O)O)=C(COC(N)=O)CSC12)c1ccco1 (configuration not stated),96% (inactive)
6,CC/C(=C(/c1ccc(OCCN(C)C)cc1)c1ccc(OC(=O)CCC(=O)c2c(C)[nH]c(/C=C3\N=C(c4ccc[nH]4)C=C3OC)c2C)cc1)c1ccccc1,21.4% (inactive)
7,COc1ccc2c(c1)O/C(=C\c1ncc([N+](=O)[O-])n1C)C2=O,-13.4% (active)
8,COc1ccc(/C=C2/CN(C(=O)c3ccccc3F)C/C(=C\c3ccc(OC)cc3)C2=O)cc1,56.9% (inactive)
9,O=C(Nc1cccc(-n2cc(-c3ccncc3)c(-c3cc(O)cc(Cl)c3)n2)c1)c1ccc(N2CCOCC2)c(C(F)(F)F)c1,36.6% (inactive)
10,COc1ccc(/C=C2/CN(CCC#N)C/C(=C\c3ccc(OC)cc3)C2=O)cc1,-14.3% (active)
11,Nc1ncn([C@@H]2O[C@H](CO)[C@@H](O)[C@H]2O)c(=O)n1,23.8% (inactive)
12,COc1cccc(C(=O)Nc2ccc(CN3CCc4nc5cc(OC)c(OC)cc5cc43)cc2)c1,64.1% (inactive)
